Several values for one entry are separate records, joined by “and”; a condition that tells them apart may be missing. Identical values can stand only once. ± gives the standard deviation of the averaged measurements.

What all share (conditions): concentration: 10 µM; 24 h
The subject of assay [1] is HCC1569. Nature of the assay: cell number relative to DMSO (% of DMSO); higher = more cells (less growth inhibition / toxicity). A digest of the protocol:
(§1)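 H1.0 nuclear intensity or cell number is stated as percent of the plate control, based on the median of replicates, and HCC1569 values were smoothed for positional effects. These came from HCC1569 and TDF cells treated with compounds at 10 µM for 24 h at 37 °C in triplicate, then fixed in 3.7% formaldehyde and stained with a rabbit anti-H1.0 antibody, an AlexaFluor 647 secondary and DAPI.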

The subject of assay [2] is TDF. The assay is described as above. A digest of the protocol: as §1
Assay [3] has as its system TDF. Nature of the assay: H1.0 immunofluorescence intensity relative to DMSO (% of DMSO); higher = stronger H1.0 induction, active = 120 or more. A digest of the protocol: as §1
The test system of assay [4] is HCC1569. Put plainly: H1.0 immunofluorescence intensity relative to DMSO (% of DMSO); higher = stronger H1.0 induction, active = 140 or more. A digest of the protocol:
as §1
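Throughout, for H1.0 immunofluorescence intensity relative to DMSO: TDF is a line of transformed human dermal fibroblasts of mesenchymal origin.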
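Throughout, for cell number relative to DMSO: TDF denotes transformed human dermal fibroblasts of mesenchymal origin.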

Turning to `CCCCCC(O)C=CC1C(O)CC(O)C1CC=CCCCC(=O)O` (racemic), the results for the cell number in the assay on HCC1569 [1] and with TDF [2] were 106 and 105, respectively. Besides, the H1.0 immunofluorescence intensity was 88.4 (inactive) in the assay on TDF [3] and 99.4 (inactive) in the assay with HCC1569 [4].
Regarding `Cc1ccc(OCC(O)C(C)NC(C)C)c2c1CCC2.Cl` (stereo unspecified) [ICI 118,551 hydrochloride], the cell number with HCC1569 [1] turned out to be 101; in the assay with TDF [2], 104. The H1.0 immunofluorescence intensity with TDF [3] was 96.9 (inactive); in the assay on HCC1569 [4], 98.4 (inactive).
With `Nc1ncnc2c1cnn2-c1ccccc1`, the cell number turned out to be 103 with HCC1569 [1] and 110 in the assay on TDF [2]. Moreover, the H1.0 immunofluorescence intensity in the assay on TDF [3] was 91.4 (inactive); in the assay with HCC1569 [4], 104 (inactive).
Regarding `CCCCC(C)(O)CC=CC1C(O)CC(=O)C1CCCCCCC(=O)O` (stereo unspecified) [Misoprostol, free acid], the cell number was determined as 100 in the assay on HCC1569 [1] and 85.8 in the assay on TDF [2]. For the same compound, the values for the H1.0 immunofluorescence intensity with TDF [3] and in the assay with HCC1569 [4] were 95.6 (inactive) and 98.8 (inactive), respectively.
Take `COc1ccc2c(c1)c(C1=C(c3c[nH]c4ccccc34)C(=O)NC1=O)cn2CCCN(C)C`: the cell number in the assay with HCC1569 [1] was determined as 83.9; in the assay with TDF [2], 99.3. Further, the values for the H1.0 immunofluorescence intensity with TDF [3] and with HCC1569 [4] were 98.6 (inactive) and 174 (active), respectively.
The like results for `NC(N)=S` [Thiourea] were, in that order, 100, 108, 92.6 (inactive) and 99.6 (inactive).
As for `Nc1ccc(C(=O)O)c(O)c1` [4-Aminosalicylic acid], the cell number with HCC1569 [1] is 105; in the assay with TDF [2] it was 98.2.
On to `CCOc1nc2cccc(C(=O)O)c2n1Cc1ccc(-c2ccccc2-c2nn[nH]n2)cc1` [Candesartan], for which the cell number is 104 in the assay with HCC1569 [1] and 97.2 in the assay on TDF [2]. In addition, the figures for the H1.0 immunofluorescence intensity in the assay with TDF [3] and in the assay with HCC1569 [4] were 99.8 (inactive) and 99.7 (inactive), respectively.
The like results for `COc1c(OCCCCN2CCN(C)CC2)cc(O)c2c(=O)cc(-c3ccccc3)oc12` were, in that order, 25.3, 34.9, 133 (active) and 119 (inactive).
On the same counts, the results for `CCCCCC(O)CC=C1C(=O)C=CC1CC=CCCCC(=O)O` (stereo unspecified) [D12-Prostaglandin J2] are 108, 96.8, 103 (inactive) and 106 (inactive).
Consider `COc1ccc(S(=O)(=O)N(CCO)c2ccccc2CN(C)CC=Cc2ccc(Cl)cc2)cc1`, for which the cell number was 74.4 in the assay with HCC1569 [1] and 86.7 in the assay on TDF [2]. For the same compound, the H1.0 immunofluorescence intensity is 103 (inactive) in the assay with TDF [3] and 183 (active) with HCC1569 [4].
On to `Cc1ccc(NC(=O)c2ccc(CN3CCN(C)CC3)cc2)cc1Nc1nc(-c2cccnc2)cs1` [Masatinib(AB1010)], for which the cell number in the assay with HCC1569 [1] amounted to 82.7; in the assay with TDF [2], 79.9. The H1.0 immunofluorescence intensity was 109 (inactive) in the assay on TDF [3] and 141 (active) with HCC1569 [4].
The like results for `CCCCCCCCC=CCCCCCCCC(=O)NCCO` [N-Oleoylethanolamine] were, in that order, 99.9, 108, 98.4 (inactive) and 115 (inactive).
On to `Cc1nccn1CC1CCc2c(c3ccccc3n2C)C1=O` (stereo unspecified) [Ondansetron], for which the values for the cell number in the assay with HCC1569 [1] and in the assay on TDF [2] were 103 and 104, respectively. The values for the H1.0 immunofluorescence intensity with TDF [3] and in the assay on HCC1569 [4] were 95.4 (inactive) and 118 (inactive), respectively.
Consider `Cl.NO` [Hydroxylamine hydrochloride], for which the values for the cell number in the assay on HCC1569 [1] and with TDF [2] were 96.2 and 95.5, respectively. Moreover, the figures for the H1.0 immunofluorescence intensity in the assay with TDF [3] and with HCC1569 [4] were 97.8 (inactive) and 89.7 (inactive), respectively.
In the case of `CC1=CCC2(C)CCC(O)(C(C)C)C2C(OC(=O)c2ccc(O)cc2)C1` (stereo unspecified) [Ferutinin], the cell number in the assay on HCC1569 [1] and in the assay with TDF [2] was 102 in each case. Also, the H1.0 immunofluorescence intensity in the assay with TDF [3] is 97.8 (inactive); with HCC1569 [4], 107 (inactive).
With `CCCc1c(OCCCCc2nn[nH]n2)ccc(C(C)=O)c1O`, the cell number was 104 in the assay on HCC1569 [1]; 101 and 110 in the assay on TDF [2]. Also, the H1.0 immunofluorescence intensity with TDF [3] is 97.5 (inactive) and 94.5 (inactive); in the assay on HCC1569 [4], 105 (inactive).
As for `Cl.NC(N)=NC(=O)c1nc(Cl)c(N)nc1N` [Amiloride hydrochloride], the cell number turned out to be 99.3 with HCC1569 [1] and 100 in the assay with TDF [2]. Also, the H1.0 immunofluorescence intensity with TDF [3] was 97.6 (inactive); with HCC1569 [4], 96.9 (inactive).
As for `Cl.Oc1ccc(C2CNCCc3c2cc(O)c(O)c3Cl)cc1` (stereo unspecified) [Fenoldopam.HCl], the cell number is 97.6 with HCC1569 [1] and 97.8 in the assay with TDF [2]. The H1.0 immunofluorescence intensity is 97 (inactive) in the assay with TDF [3] and 121 (inactive) in the assay with HCC1569 [4].
As for `Cc1oncc1C(=O)Nc1ccc(C(F)(F)F)cc1` [Leflunomide], the results for the cell number in the assay on HCC1569 [1] and with TDF [2] were 103 ± 3.5 and 107 ± 3.5, respectively. The H1.0 immunofluorescence intensity in the assay on TDF [3] is 97.1 (inactive); in the assay with HCC1569 [4] it was 101 (inactive).
Consider `CC(Cc1ccccc1)Nc1ncnc2c1ncn2C1OC(CO)C(O)C1O` (stereo not drawn) [R(-)-N6-(2-Phenylisopropyl)adenosine], for which the cell number in the assay on HCC1569 [1] was determined as 107; in the assay with TDF [2], 96.5. Also, the H1.0 immunofluorescence intensity in the assay with TDF [3] is 93.6 (inactive); with HCC1569 [4] it was 102 (inactive).
On the same counts, the results for `CC1(COc2ccc(CC3SC(=O)NC3=O)cc2)CCCCC1` (stereo unspecified) [Ciglitizone] are 102, 105, 96.5 (inactive) and 90.5 (inactive).
With `CCCCN1CCC(n2c(=O)[nH]c3ccccc32)CC1.O=C(O)C(=O)O` [NS 521 oxalate], the cell number with HCC1569 [1] was found to be 98; in the assay with TDF [2], 102. Also, the H1.0 immunofluorescence intensity in the assay with TDF [3] was 86.7 (inactive); in the assay with HCC1569 [4], 98.3 (inactive).
For the compound `CCCCCC(=O)C=CC=CCC=CCC=CCCCC(=O)O` [15-Ketoeicosatetraenoic acid], the cell number with HCC1569 [1] stood at 99.5; with TDF [2] it was 102. For the same compound, the H1.0 immunofluorescence intensity was 94 (inactive) with TDF [3] and 86.9 (inactive) in the assay with HCC1569 [4].
On to `CCCCCC(O)C=CC=CCC=CCCCCCCC(=O)O` (stereo unspecified), for which the cell number in the assay with HCC1569 [1] came out at 99.9; with TDF [2] it was 104. In addition, the figures for the H1.0 immunofluorescence intensity in the assay on TDF [3] and with HCC1569 [4] were 99.2 (inactive) and 94.6 (inactive), respectively.
For the compound `CCCCCCCCCCCC=CCCCCCC(=O)O` [7(Z)-Nonadecenoic acid], the values for the cell number in the assay on HCC1569 [1] and with TDF [2] were 97.8 and 104, respectively. Further, the H1.0 immunofluorescence intensity in the assay on TDF [3] is 101 (inactive); with HCC1569 [4] it was 96.9 (inactive).
`CCCCc1c(-c2ccc(OC)cc2)[nH]c2nccnc12` [Aloisine, RP106]: the cell number turned out to be 94.7 with HCC1569 [1] and 97.5 with TDF [2]. Further, the H1.0 immunofluorescence intensity is 93.2 (inactive) in the assay with TDF [3] and 110 (inactive) in the assay with HCC1569 [4].

For the origin of these results see the supplement of paper PMC7156485.
